Peg3 prom inh – Peg3 promoter-driven luciferase inhibitors, primary screen, cell-based, HeLa, luciferase luminescence; HeLa PEG-Prom luciferase reporter, overnight; inhibition, % at 20 µM; 360,000 tested, 1.7% active; AID 588405, 2011;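 active means inhibition of at least 50% at 20 µM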
TWEAK Fn14 block – inhibitors of TWEAK-Fn14 signaling, primary screen, luciferase reporter cells, uHTS; 360,000 tested, 2% active; AID 1159606, 2016; TWEAK-stimulated Fn14 reporter cells, luciferase luminescence, 8 h; inhibition, % at 10 µM; in the data active means inhibition above about 50%
HIF-2a inh – HIF-2a reporter inhibitors, primary screen, luminescence, 786-0 RCC cells; inhibition, % at 18.8 µM; 786-0 RCC cells HIF-2a reporter, luciferase luminescence, overnight; 360,000 tested, 0.72% active;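 active means inhibition of the luminescence signal of 40% or more relative to plate controls, in a single-dose primary screen at 18.75 µM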
KKLEB tox – cytotoxicity in KKLEB CF airway cells, primary screen, cytotoxicity control for CF NF-kB inhibitor project, cell-based, uHTS, fluorescence assay plates | 360,000 tested, 0.36% active | activity change (cytotoxicity), % at 5 µM | AID 602141, 2011 | KKLEB CF airway cells viability, ATPlite luminescence, overnight; hits give low values; cells stimulated with P. aeruginosa culture filtrate;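 active means corrected activity change at or below -50% at 5 µM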
CF NFkB inh – inhibitors of PAF-induced NF-kB signaling, primary screen, cell-based, GFP fluorescence, uHTS | inhibition, % at 5 µM | 360,000 tested, 0.86% active | KKLEB NF-kB-GFP reporter, GFP fluorescence overnight;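 active means at least 50% inhibition at 5 µM, scaled per plate between neutral and stimulator controls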;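 further: PAF is a Pseudomonas aeruginosa culture filtrate used as stimulus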
TROY NFkB inh – inhibitors of TROY-driven NF-kB signaling, primary screen, Q293 LMP1-TROYcd cells, NF-kB luciferase, uHTS | AID 1347056, 2019 | 360,000 tested, 0.98% active | inhibition, % at 10 µM | Q293 LMP1-TROYcd NF-kB luciferase reporter, 4 h;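 active means compounds whose plate-normalised and pattern-corrected inhibition of the luciferase reporter signal at the single screening dose is 50% or more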
Each line names hits and unclear results; the compound was inactive in the other large screens. Most compounds without a hit are left out; they make up all but 4% or so of the library.

CC(=O)c1ccc(Nc2nc(C(N)CCc3ccccc3)cs2)cc1 (stereo not given)	none
CCCCCCc1cc2cc(C(=O)Nc3ccccc3)c(=O)oc2cc1O	TWEAK Fn14 block 69, KKLEB tox -83, CF NFkB inh 79, TROY NFkB inh 50
O=C(Nc1cccc(Cl)c1)c1ccc2c(=O)n3c(nc2c1)CCCCC3	TROY NFkB inh 53
O=C(C1CCN(S(=O)(=O)c2cccs2)CC1)N1CCN(c2ccccc2O)CC1	none
Cc1cc(/C=C(\C#N)C(=O)NCCc2c[nH]c3ccccc23)c(C)n1C	none
COc1ccc(-c2nn(-c3ccccc3)cc2/C=C2/SC(=S)N(CCC(=O)O)C2=O)c(C)c1	TROY NFkB inh 61
CN(C(=O)c1cccc(NC(=O)Cc2ccc(NC(=O)C3CCCN(C(=O)CCc4ccccc4)C3)cc2)c1)C1CCCCC1 (stereo not given)	TWEAK Fn14 block 89, TROY NFkB inh 62
Cn1ccc2c(-c3cccc4ccccc34)cc3c(c21)C1CCC3C1 (stereo not given)	TWEAK Fn14 block 82, TROY NFkB inh 77
FC(F)(F)c1ccccc1-n1c(-c2cnccn2)n[nH]c1=S	TWEAK Fn14 block 84, TROY NFkB inh 65
O=C(CN1C(=O)C2CCc3[nH]c4ccccc4c3C2C1=O)N1CCCC1 (stereo not given)	none
COc1ccc(CN(CC(=O)NCc2ccccc2)C(=O)c2csnn2)cc1	none
NC1=NC[C@H](c2ccccc2)N1CCCCC1CCCCC1	Peg3 prom inh 99.8
COc1ccc2cc3c(N)nn(C(=O)C4CCC(C(C)(C)C)CC4)c3nc2c1 (stereo not given)	TWEAK Fn14 block 90, CF NFkB inh 82, TROY NFkB inh 55
Cc1cc(C)c(S(=O)(=O)c2ccccc2C)c(Cl)n1	none
CCC(=O)Nc1cccc(-c2cc3ccccc3oc2=O)c1	TWEAK Fn14 block 60, TROY NFkB inh 63
O=C(Cc1ccc(Cl)cc1)N1CCc2ccccc2C1	none
CCN(Cc1ccc2c(c1)OCO2)C(=O)/C=C/c1cccc(Br)c1	none
CNC(=O)NC(=O)CSc1nnc(-c2ccco2)n1-c1ccccc1	none
CCCc1ccc(C(C)NC(=S)NCc2ccc(F)cc2)cc1 (stereo not given)	TROY NFkB inh 56
O=C(NC(=S)Nc1ccc(CN2CCOCC2)cc1)c1ccc(-c2cccc(Cl)c2)o1	TROY NFkB inh 58
CC(C)CCN1C(=O)c2ccc(C(=O)NCC3CCCO3)cc2C1=O (stereo not given)	none
O=C(N/N=C/c1ccccn1)c1ccc(NC(=O)c2cccc([N+](=O)[O-])c2)cc1	none
CC(C)(C)OC(=O)NCCCCCNC(=O)c1nc[nH]c1C(=O)NCCCCCNC(=O)OC(C)(C)C	Peg3 prom inh 64, TWEAK Fn14 block 65, TROY NFkB inh 58
CCCCCCCn1c2c(c(=N)c3c1CCC3)CCCC2	TWEAK Fn14 block 60.6
Cc1ccc(NC(=O)c2cc(-c3cc(Cl)ccc3C)n[nH]2)cc1NS(C)(=O)=O	TWEAK Fn14 block 64
COc1ccc(Cl)cc1N(C(=O)c1ccco1)C(C(=O)NC1CCCC1)c1cccnc1 (stereo not given)	none
CCCCCn1c2c(c(=N)c3ccccc31)CCC2	none
Cc1c2ccccc2cc[n+]1CCCS(=O)(=O)[O-]	none
CCCCOc1ccc(-c2cc(C(=O)NNC(=S)NCC)c3ccccc3n2)cc1	KKLEB tox -89.3, CF NFkB inh 67.3
Cc1ccccc1NC(=O)c1ccc(NS(=O)(=O)c2cc(C(C)(C)C)cc(C)c2C)cc1	TWEAK Fn14 block 51.8
COc1ccc2cc(C3c4cc(OC)c(OC)cc4CCN3C(=O)c3ccco3)c(=O)[nH]c2c1 (stereo not given)	none
Cc1cc(C)nc(SCCC(=O)Nc2ccccc2C)n1	TWEAK Fn14 block 106
CCOC(=O)c1sc2ncnc(NCC(c3cccs3)N(C)C)c2c1C (stereo not given)	none
C=C(C)c1cccc(C(C)(C)NC(=O)Nc2cc(C)ccn2)c1	TROY NFkB inh 52
Cc1nc([N+](=O)[O-])c(Sc2nc3ccccc3[nH]2)n1Cc1ccccc1	TWEAK Fn14 block 57
CCn1cc(/C=C(\NC(=O)c2ccccc2F)C(=O)NCCCN2CCOCC2)c2ccccc21	TWEAK Fn14 block 67.9
O=C(Nc1ccccc1N1CCN(C(=O)c2ccc(Cl)cc2)CC1)c1cc2ccccc2o1	none
O=C(Nc1ccccn1)c1ccc2c(=O)n3c(nc2c1)CCCCC3	TWEAK Fn14 block 56
O=[N+]([O-])c1ccc2nc(NN=Cc3ccc(O)cc3)sc2c1	Peg3 prom inh 72, TWEAK Fn14 block 69, TROY NFkB inh 66
O=C(c1cn(Cc2ccccc2)nc1-c1cccnc1)N1CCN(Cc2ccccc2)CC1	Peg3 prom inh 98
COc1ccc2nc(NC(=O)C3CC(=O)N(c4ccc5c(c4)OCCO5)C3)sc2c1 (stereo not given)	none
COCC(C)n1c(C)cc(C(=O)COC(=O)CNC(=O)c2ccccc2)c1C (stereo not given)	none
CCC(=O)Oc1ccc(/C(CC)=C(\CC)c2ccc(OC(=O)CC)cc2)cc1	none
COc1ccccc1C(=O)Oc1cc(N)n(S(=O)(=O)c2ccc(C)cc2)n1	none
CC(C)CNC(=O)COC(=O)c1c2c(nc3ccccc13)/C(=C\c1cccs1)CC2	none
Cc1cc(=O)[nH]c2c1cnn2C(C)c1ccccc1 (stereo not given)	none
CCOc1ccc(S(=O)(=O)Nc2cccc(C(=O)NCC(c3ccco3)N(C)C)c2)cc1 (stereo not given)	none
OC[C@@H]1[C@@H](c2ccc(Cl)cc2)C(c2ccc(F)cc2)=NN1c1ccccc1	Peg3 prom inh 85
CCOc1cc(CNCCCN2CCOCC2)cc(Br)c1OCC(=O)Nc1cccc(C(F)(F)F)c1	Peg3 prom inh 68
COc1ccc(N2CCN(c3nc(NCCc4ccc(OC)c(OC)c4)nc(OC)n3)CC2)cc1	Peg3 prom inh 67, TROY NFkB inh 57
Cn1c(-c2ccc(F)c(F)c2)cc2onc(-c3ccccc3)c2c1=O	none
Cc1cc(N/N=C/c2ccc(N(C)C)cc2)c2ccccc2n1	none
CCCS(=O)(=O)N1CCN(C(=O)c2ccco2)CC1	TWEAK Fn14 block 77.1
Cc1c(NC(=O)NC(=O)c2ccc(F)cc2)c(=O)n(-c2ccccc2)n1C	none
O=C(CCN1C(=O)c2ccccc2C1=O)N1CCN(Cc2ccc(Cl)cc2Cl)CC1	none
O=[N+]([O-])c1ccc(-c2cnc(SC(c3ccccc3)c3ccccc3)[nH]2)cc1	Peg3 prom inh 53.1, TWEAK Fn14 block 79.3, TROY NFkB inh 61.9
CN(C)S(=O)(=O)c1cccc(NC(=O)CSc2ncnc3ccccc23)c1	TWEAK Fn14 block 64.0
CCCC(=O)N(C1CC(C)C(C#N)(C#N)C1(C#N)C#N)N(C)C (stereo not given)	Peg3 prom inh 107, HIF-2a inh 86
Cc1nn(-c2ccc(Cl)cc2)c2[nH]c(CCl)cc(=O)c12	none
Cc1oc2c(c1C(=O)c1ccccc1)C(=O)C(=O)c1ccccc1-2	Peg3 prom inh 108, HIF-2a inh 88, CF NFkB inh 88
O=C(Nc1c(-c2ccccc2)[nH][nH]c1=O)c1ccc(-c2ccccc2)cc1	none (no result: Peg3 prom inh, TWEAK Fn14 block, KKLEB tox, CF NFkB inh, TROY NFkB inh)

Source: PubChem BioAssay (Sanford-Burnham Center for Chemical Genomics)
